Screens from PubChem.
KCNQ2 enhance: KCNQ2 (rat) channel potentiation | CHO-K1 KCNQ2, FluxOR thallium flux fluorescence; hits give high values | O88943 | B-score at 10 µM | hit rate 0.54% among 310,000;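 active = fluorescence ratio B-score at least 3 SD of library B-scores, with initial fluorescence B-score within 3 of them, cut at about 5.3 in these data; same plate scores as AID 2156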;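 note: B-score of peak minus minimum over baseline fluorescence ratio after K+ and Tl+ stimulus; positive B-score means potentiation of KCNQ2 with more thallium influx and brighter signal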
KCNQ2 block: blocks the rat KCNQ2 potassium channel. O88943. CHO-K1 KCNQ2, FluxOR thallium flux, 20 min; hits give low values. B-score at 10 µM. hit rate 1.1% among 310,000;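 active = fluorescence ratio B-score at most minus 3 library SDs, with starting brightness B-score within 2 library SDs, cut at about -5.5 in these data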
KCNQ2 block conf: rat KCNQ2 channel inhibition, confirmatory screen; shares compounds with KCNQ2 block; activity change, negative = inhibition, % at 10 µM; KCNQ2-expressing cells, thallium flux; hits give low values; hit rate 57% among 1,000;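 note: 0% = vehicle wells and values are ratio percent relative to vehicle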
KCNQ1 spec: human KCNQ1 activity in KCNQ2 inhibitor specificity screen; shares compounds with KCNQ2 block; KCNQ1-expressing cells, FluxOR thallium flux fluorescence; hits give low values; activity change, negative = inhibition, % at 10 µM; hit rate 15% among 1,000;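 active = activity change at least 3 SD of negative controls below their mean in both duplicate wells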;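 note: CHO cells stably transfected with KCNQ1 and depolarized by potassium stimulus; peak minus minimum fluorescence over baseline after thallium addition; 0% = vehicle negative control and -100% = blank without thallium stimulus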
CHO Tl ctr: activity in parental CHO cells lacking KCNQ2 | shares compounds with KCNQ2 block | thallium flux counter-screen; hits give low values | activity change, % at 10 µM | hit rate 14% among 1,000 | AID 493029;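 note: 0% = vehicle negative controls with stimulus buffer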
KCNQ2 patch conf: confirmation of rat KCNQ2 potassium channel inhibitors. shares compounds with KCNQ2 block. KCNQ2-expressing cells, automated patch clamp current. calls only at 10 µM. hit rate 49% among 550. AID 588531
* marks the source's active call; other numbers are inactive results; i = inactive; . = no result given; + = active, no number. An excerpt weighted towards active compounds, which were near 1.6% of everything screened. Unless noted, the rule behind the calls is not given here.

SMILES	KCNQ2 enhance	KCNQ2 block	others
CC1=NN(Cc2c[nH]c3ccccc23)C(C)(C)C1	0.2	i
CCOc1cc(/C=C2/C(=O)NC(=O)N(c3ccc(CC)cc3)C2=O)ccc1OC(=O)c1cccs1	.	i
CCCCn1c(=O)c(C=Nc2cccnc2Cl)c(O)n(CCCCl)c1=O	0.44	i
COc1cc(CN2CCCC(C(=O)c3sccc3C)C2)cc(OC)c1O (stereo unspecified)	0.28	i
O=P(NCc1ccccc1)(Oc1ccccc1)Oc1ccccc1	-6.9	-6.9*	KCNQ2 block conf=i;KCNQ1 spec=i;CHO Tl ctr=i
C[n+]1c(-c2ccccc2)cc(-c2ccc(O)cc2)cc1-c1ccccc1	0.44	i
COC1=CC=C2[C@H]3Cc4ccc(OC)c5c4[C@@]2(CCN3C)[C@H]1O5	.	i
O=C1NC(=O)C2(Cc3ccccc3N3CCCC32)C(=O)N1Cc1ccccc1 (stereo unspecified)	.	i
Fc1ccc(CCNCc2ccccc2Cl)cc1	0.28	i
CCN(CC)P(=O)(/C=C(\Cl)c1ccccc1)/C=C(\Cl)c1ccccc1	-5.9	-5.9*
Cc1cccc(OP(=O)(Oc2ccccc2)OC(c2ccccc2)C(F)(F)F)c1 (stereo unspecified)	-6.5	-6.5*
O=C(NC1CCCCC1)[C@@H]1CC=C[C@@H]2CCN(Cc3ccccc3)C(=O)[C@@H]21	.	i
CCOc1ccc(-c2cc(C)[n+](CCc3ccc(OC)c(OC)c3)c(-c3ccc(OCC)cc3)c2)cc1	-5.8	-5.8*
CCOC(=O)C1(c2ccccc2)CCN(CC(=O)Nc2cccc3ccccc23)CC1	.	i
Cc1ccc(NP(=O)(Nc2ccc(C)cc2)Oc2ccccc2)cc1	-7.1	-7.1*	KCNQ2 block conf=-31%*;KCNQ1 spec=i;CHO Tl ctr=i;KCNQ2 patch conf=+
CCCC1(CCC)C(=O)NC(=NCc2ccccc2)NC1=O	-10	-10*	KCNQ2 block conf=-36%*;KCNQ1 spec=i;CHO Tl ctr=i;KCNQ2 patch conf=+
Cc1ccc(C2N(c3cc(C)on3)C(=O)C3CCCN32)cc1 (stereo unspecified)	0.22	i
CC(=O)N1CC(=O)Nc2ccc(Br)cc2C1c1ccc(F)cc1 (stereo unspecified)	0.47	i
CN(C=O)CP(=O)(O)CN(C)C=O	.	i
Cc1cc(C)n(-c2ccc(NN=C(C#N)C#N)cc2)n1	.	i
COc1cccc(-n2c(/C=C/c3ccc(O)c(O)c3)nc3ccccc3c2=O)c1	-6.9	-6.9*	KCNQ2 block conf=-28%*;KCNQ1 spec=i;CHO Tl ctr=i;KCNQ2 patch conf=i
O=C1NC(=O)N(c2ccccc2)C(=O)/C1=C/c1coc2ccc(O)cc2c1=O	-7.1	-7.1*
COc1ccc(C2N(c3cc(C)on3)C(=O)C3CCCN32)cc1 (stereo unspecified)	.	i
CCCc1nc2ccc(Br)cc2c(=O)n1-c1ccc([N+](=O)[O-])c(C(F)(F)F)c1	-6	-6*
CCC(C(=O)N1CCC2(CC1)OCCO2)n1c2ccccc2c2nc(=O)cc(C)n21 (stereo unspecified)	0.3	i
SMILES	KCNQ2 enhance	KCNQ2 block	others
CSc1ccc(C(=O)C2CCCN(Cc3cnc(SC)nc3)C2)cc1 (stereo unspecified)	0.39	i
Cc1sc2ncnc(N3CCC(C(=O)Nc4ccc(C#N)c(Cl)c4)CC3)c2c1C	0.03	i
CN1CCC(N(C)c2nc(-c3ccc([N+](=O)[O-])cc3)nc3ccccc23)CC1	-6	-6*
Cc1ccc(-c2nc3ccccc3c(=O)n2-c2ncccc2C)cc1	0.01	i
CCCCCCC(=O)N/N=C/c1c(O)n(C(C)CC)c(=S)[nH]c1=O (stereo unspecified)	.	i
O=P(O)(O)/C=C(\Cl)c1ccccc1	.	i
Cn1c(O)c(C=NCCCCCCCCCCC(=O)O)c(=O)n(C)c1=O	0.75	i
Clc1ccccc1CN1CCN(c2cccc3[nH]ccc23)CC1	.	i
CC(C)(C)NC(=S)/N=C(\N)N[N+](=O)[O-]	.	i
Cc1ccc(-n2nc(C)c3c2NC(=O)CSC3c2ccc3c(c2)OCO3)cc1 (stereo unspecified)	-5.6	-5.6*
O=C1NC(=O)C2(Cc3ccccc3N3CCCC32)C(=O)N1c1cccc(Cl)c1 (stereo unspecified)	.	i
O=C1NC(=O)[C@]2(Cc3ccccc3N3CCN(c4ccccc4)CC32)C(=O)N1Cc1ccccc1 (stereo partly specified)	-5.7	-5.7*
Oc1cc(Cl)ccc1Oc1ccc(Cl)cc1Cl	.	i
FC(F)(F)c1ccc(CNCCc2ccc3c(c2)OCO3)cc1	.	i
COc1cc(/C=C/[N+](=O)[O-])ccc1O	-7.1	-7.1*	KCNQ2 block conf=-32%*;KCNQ1 spec=-30%*;CHO Tl ctr=-24%*;KCNQ2 patch conf=i
FC(F)(F)c1ccc2c(c1)N(CCCN1CCN(CCCl)CC1)c1ccccc1S2	-7	-7*	KCNQ2 block conf=-32%*;KCNQ1 spec=i;CHO Tl ctr=i;KCNQ2 patch conf=i
CC(C)(C#CC(=O)O)OOC(c1ccccc1)(c1ccccc1)c1ccccc1	-11	-11*
Cc1cc(N)n(C2CCN(C)CC2)n1	0.15	i
O=C(Nc1cccc2ccccc12)c1nn(C23CC4CC(CC(C4)C2)C3)cc1Br	-8	-8*	KCNQ2 block conf=-26%*;KCNQ1 spec=i;CHO Tl ctr=i;KCNQ2 patch conf=i
Fc1ccc(C2=CCN(C(c3ccc(Cl)cc3)c3nnnn3Cc3ccccc3)CC2)cc1 (stereo unspecified)	.	i
O=C1Nc2ccccc2/C1=C/c1cnc[nH]1	1.4	i
CCN1C[C@@]2(COC)C3[C@@H](OC)[C@H]4[C@@H]1[C@@]3(C1C[C@H]3[C@H](OC(C)=O)C1[C@]4(OC(C)=O)C[C@H]3OC)[C@@H](OC)C[C@H]2OC(C)=O (stereo partly specified)	.	i
Cc1ccc2[nH]c(C)c(CCNCc3ccco3)c2c1	0.72	i
CCCCn1c(=O)c(C(=O)NC(C)c2ccccc2)c(O)c2ccccc21 (stereo unspecified)	-12	-12*	KCNQ2 block conf=i;KCNQ1 spec=i;CHO Tl ctr=i
CCN(CC)C(=O)c1ccc(NC(=O)c2ccc(-n3cncn3)c([N+](=O)[O-])c2)cc1	.	i
O=C(O)C1Cc2ccccc2N2CCCC12 (stereo unspecified)	0.75	i
